In PubChem BioAssay (NCI) one finds growth inhibition data, which are given here for 39 molecules.

The structures appear in SMILES notation. The panel holds about 79,000 compounds, 15% with a hit somewhere; the sample as a whole holds those more often. Values without a mark were called inactive. Rule as the data show it: active = growth inhibition above about 70%; inactive = the rest.

The first test can be described thus: NCI Yeast Anticancer Drug Screen. Data for the sgs1 mgt1 strain (AID 161).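 Also: 0% = growth of cultures given vehicle only.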 Conditions: S. cerevisiae sgs1 mgt1 strain, at 50.0 µM, stronger effect = higher value. In outline:
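Test agents were incubated with a DNA-repair-mutant yeast strain. Growth was then read and compared against vehicle-treated controls.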
Regarding `CC1N=C(c2ccccc2)C2(c3ccccc3)C(C)N12` (stereo not drawn), the growth inhibition was -7.7%.
As for `Nc1cccc2c1Cc1cc([N+](=O)[O-])ccc1-2`, the growth inhibition is 17.6%.
Still for that read-out and setting: the result for `CC(C)NC(=O)N1C2C3CCC(C)(OC3(C)C)C21` (stereo not drawn) reads 3.7%; that for `CN/N=C(/CCN1CCCC1)CC(c1ccccc1)c1c(O)c2ccccc2oc1=O` (stereo not drawn), 29.6%; that for `O=C(NCCN1CCOCC1)c1cc(N(CCCl)CCCl)c([N+](=O)[O-])cc1[N+](=O)[O-]`, 16.6%.
Still for that read-out and setting: the figure for `CCOP(=O)(O)OCC` is -20.1%; for `Clc1cccc2ccccc12` it is 0.1%; for `Cc1cccc(C)c1NC(N)=S` it is -10.6%.
Same read-out and setting: the result for `CC(C(=O)c1ccccc1)N(C)C` (stereo not drawn) reads -4.2%; that for `O=C1NC(=O)C(=Cc2ccco2)C(=O)N1`, -7.85%.
Regarding `Cn1c(O)c(N=NC(N)=S)c(=O)n(C)c1=O`, the growth inhibition was 8.95%.
Consider `Cn1c[n+](C)nn1`, for which the growth inhibition is -1.3%.
Still for that read-out and setting: the figure for `CCC(=O)OC1(c2ccccc2)CCN(CCC(=O)c2ccccc2)CC1C` (stereo not drawn) is 47.8%; for `NC(=O)C(Cl)c1ccccc1` (stereo not drawn) it is -24.8%.
On the same count and under the same terms, the result for `C1CCC(NC2CCCC2)CC1` reads 32.6%.
`O=[As](O)(O)c1cccc(Cl)c1`: the growth inhibition was -13.8%.
The same measure, in the same setting: the result for `OC12CCC[N+]1(Cc1ccccc1)CCC2` (stereo not drawn) reads -7.9%.
Consider `NC(=O)Oc1cc(OC(N)=O)cc(N(CCCl)CCCl)c1`, for which the growth inhibition was 36.6%.
The same measure, in the same setting: the figure for `CC1N2C3(c4ccccc4)OC(c4ccccc4)(c4ccccc43)C12c1ccccc1` (stereo not drawn) is 4.95%.
The same measure, in the same setting: the result for `O=c1c(O)c(-c2ccccc2)oc2ccccc12.[Zr]` reads -7.7%.
On the same count and under the same terms, the figure for `CN1C(=O)C2(c3ccccc31)C1CC3C(CO1)C1C2C3(CO)CN1C#N` (stereo not drawn) is -39.2%.
On to `c1ccc(OP(Oc2ccccc2)(c2ccccc2)(c2ccccc2)c2ccccc2)cc1`, for which the growth inhibition is 13.4%.
On the same count and under the same terms, the result for `Cc1cc(O)c2c(c1)OC(C)(C)C1=C2CC(C)CC1` (stereo not drawn) reads -1.05%; that for `O=[C-]/C=C/c1ccccc1.[C-]#[O+].[C-]#[O+].[Fe+2].[c-]1ccccc1`, 5.95%.
On the same count and under the same terms, the result for `N#CCc1ccccc1CC#N` reads 2.5%; that for `COC1=CC2CCC3C(CCC4(C)C(OC(C)=O)CCC34)C2(C)CC1` (stereo not drawn), 1.2%.
On the same count and under the same terms, the result for `Cc1ccccc1.[C-]#[O+].[C-]#[O+].[C-]#[O+].[W]` reads 2%; that for `COc1cc2c(cc1OC)-c1c3c(cc4c1[C@H](C2)N(C)CC4)OCO3`, -19.8%; that for `CCCCOCN(CCc1ccccc1)COCCCC`, 24.2%.
As for `O=[N+]([O-])c1ccc(N2CC2)c([N+](=O)[O-])c1`, the growth inhibition is 10.5%.
On the same count and under the same terms, the result for `CC(Cc1cccc2c1Nc1ccccc1S2)N(C)CCO` (stereo not drawn) reads -28.6%.
For `COc1cc(O)c2c(O)c3c(=O)cc(C)oc3cc2c1`, the growth inhibition was 20.6%.
The same measure, in the same setting: the figure for `O=[N+]([O-])c1ccc(CI)cc1` is 36.6%; for `O=C(Nc1ccc(N(CCCl)CCCl)cc1)c1ccc([N+](=O)[O-])cc1` it is 3%; for `O=C1NC(=S)NC(=O)C1=Cc1ccccc1O` it is -12.3%.
`C=C[C](=C)[Pb]([CH2]C)([CH2]C)[CH2]C`: the growth inhibition was -10.5%.
Same read-out and setting: the result for `C[CH2][Sn]([CH2]C)([S]c1nc(O)cc(=O)[nH]1)[S]c1nc(O)cc(=O)[nH]1` reads -18.1%; that for `CC(=O)C1CCC2C3CC=C4CC(OOS(=O)c5ccc(C)cc5)CCC4(C)C3CCC12C` (stereo not drawn), 46.2%; that for `CC(C)CCCC(C)CCC1C(=O)NC(=S)NC1=O` (stereo not drawn), -4.4%.

The next test is described as follows: NCI Yeast Anticancer Drug Screen. Data for the cln2 rad14 strain (AID 165).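 Also: 0% = growth equal to vehicle treated cultures.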 Conditions: S. cerevisiae cln2 rad14 strain, at 50.0 µM, stronger effect = higher value. The method, boiled down: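 Compounds are applied to the cln2 rad14 yeast strain, and growth is then compared with that of vehicle-treated cultures to give inhibition.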
On to `CC1N=C(c2ccccc2)C2(c3ccccc3)C(C)N12` (stereo not drawn), for which the growth inhibition was -29.2%.
Consider `Nc1cccc2c1Cc1cc([N+](=O)[O-])ccc1-2`, for which the growth inhibition was -14.4%.
The same measure, in the same setting: the figure for `CC(C)NC(=O)N1C2C3CCC(C)(OC3(C)C)C21` (stereo not drawn) is -9.35%; for `CN/N=C(/CCN1CCCC1)CC(c1ccccc1)c1c(O)c2ccccc2oc1=O` (stereo not drawn) it is 35.2%; for `O=C(NCCN1CCOCC1)c1cc(N(CCCl)CCCl)c([N+](=O)[O-])cc1[N+](=O)[O-]` it is 23.6%.
Same read-out and setting: the figure for `CCOP(=O)(O)OCC` is -0.25%; for `Clc1cccc2ccccc12` it is 14.1%; for `Cc1cccc(C)c1NC(N)=S` it is -86.7%.
On the same count and under the same terms, the figure for `CC(C(=O)c1ccccc1)N(C)C` (stereo not drawn) is -50.4%; for `O=C1NC(=O)C(=Cc2ccco2)C(=O)N1` it is 5.65%; for `Cn1c(O)c(N=NC(N)=S)c(=O)n(C)c1=O` it is -20.4%.
In the case of `Cn1c[n+](C)nn1`, the growth inhibition was -29.1%.
As to `CCC(=O)OC1(c2ccccc2)CCN(CCC(=O)c2ccccc2)CC1C` (stereo not drawn), the growth inhibition was 38.6%.
The same measure, in the same setting: the figure for `NC(=O)C(Cl)c1ccccc1` (stereo not drawn) is -23.6%; for `C1CCC(NC2CCCC2)CC1` it is 59%; for `O=[As](O)(O)c1cccc(Cl)c1` it is 1.85%.
As for `OC12CCC[N+]1(Cc1ccccc1)CCC2` (stereo not drawn), the growth inhibition was 2.85%.
As to `NC(=O)Oc1cc(OC(N)=O)cc(N(CCCl)CCCl)c1`, the growth inhibition was 12%.
For the molecule `CC1N2C3(c4ccccc4)OC(c4ccccc4)(c4ccccc43)C12c1ccccc1` (stereo not drawn), the growth inhibition is 31.9%.
Regarding `O=c1c(O)c(-c2ccccc2)oc2ccccc12.[Zr]`, the growth inhibition was 18.4%.
For `CN1C(=O)C2(c3ccccc31)C1CC3C(CO1)C1C2C3(CO)CN1C#N` (stereo not drawn), the growth inhibition was 1.1%.
Consider `c1ccc(OP(Oc2ccccc2)(c2ccccc2)(c2ccccc2)c2ccccc2)cc1`, for which the growth inhibition was -16.4%.
Still for that read-out and setting: the result for `Cc1cc(O)c2c(c1)OC(C)(C)C1=C2CC(C)CC1` (stereo not drawn) reads -52.8%.
Take `O=[C-]/C=C/c1ccccc1.[C-]#[O+].[C-]#[O+].[Fe+2].[c-]1ccccc1`: the growth inhibition was -3%.
With `N#CCc1ccccc1CC#N`, the growth inhibition was -19.7%.
The same measure, in the same setting: the result for `COC1=CC2CCC3C(CCC4(C)C(OC(C)=O)CCC34)C2(C)CC1` (stereo not drawn) reads 4.1%; that for `Cc1ccccc1.[C-]#[O+].[C-]#[O+].[C-]#[O+].[W]`, 28.2%; that for `COc1cc2c(cc1OC)-c1c3c(cc4c1[C@H](C2)N(C)CC4)OCO3`, 6.75%.
Consider `CCCCOCN(CCc1ccccc1)COCCCC`, for which the growth inhibition was 19.2%.
Regarding `O=[N+]([O-])c1ccc(N2CC2)c([N+](=O)[O-])c1`, the growth inhibition was 20%.
`CC(Cc1cccc2c1Nc1ccccc1S2)N(C)CCO` (stereo not drawn): the growth inhibition was -5.25%.
Still for that read-out and setting: the figure for `COc1cc(O)c2c(O)c3c(=O)cc(C)oc3cc2c1` is 12.6%; for `O=[N+]([O-])c1ccc(CI)cc1` it is -3.55%.
As for `O=C(Nc1ccc(N(CCCl)CCCl)cc1)c1ccc([N+](=O)[O-])cc1`, the growth inhibition is -23.6%.
As to `O=C1NC(=S)NC(=O)C1=Cc1ccccc1O`, the growth inhibition is -32.4%.
The same measure, in the same setting: the result for `C=C[C](=C)[Pb]([CH2]C)([CH2]C)[CH2]C` reads 13.7%.
On the same count and under the same terms, the result for `C[CH2][Sn]([CH2]C)([S]c1nc(O)cc(=O)[nH]1)[S]c1nc(O)cc(=O)[nH]1` reads 7.9%; that for `CC(=O)C1CCC2C3CC=C4CC(OOS(=O)c5ccc(C)cc5)CCC4(C)C3CCC12C` (stereo not drawn), -31.4%; that for `CC(C)CCCC(C)CCC1C(=O)NC(=S)NC1=O` (stereo not drawn), 1.75%.
